The list is not random: actives were taken first. Their share in the collection is about 12%.
USP30 inh = human USP30 deubiquitinase inhibition; Q70CQ3; purified USP30, Ub-rhodamine cleavage fluorescence; inhibition, % at 25 µM; 47,000 tested, 5.3% active; AID 1645860
USP17 inh = blocks human USP17 ubiquitin-rhodamine cleavage. A8MUK1. purified USP17, Ub-rhodamine cleavage fluorescence, 3 h. inhibition, % at 50 µM. 47,000 tested, 6.5% active
USP28 block = blocks human USP28 ubiquitin-rhodamine cleavage. purified USP28, Ub-rhodamine cleavage fluorescence, 30 min. inhibition, % at 25 µM. 47,000 tested, 3% active
Target sequence (Q96RU2 whole entry, looked up): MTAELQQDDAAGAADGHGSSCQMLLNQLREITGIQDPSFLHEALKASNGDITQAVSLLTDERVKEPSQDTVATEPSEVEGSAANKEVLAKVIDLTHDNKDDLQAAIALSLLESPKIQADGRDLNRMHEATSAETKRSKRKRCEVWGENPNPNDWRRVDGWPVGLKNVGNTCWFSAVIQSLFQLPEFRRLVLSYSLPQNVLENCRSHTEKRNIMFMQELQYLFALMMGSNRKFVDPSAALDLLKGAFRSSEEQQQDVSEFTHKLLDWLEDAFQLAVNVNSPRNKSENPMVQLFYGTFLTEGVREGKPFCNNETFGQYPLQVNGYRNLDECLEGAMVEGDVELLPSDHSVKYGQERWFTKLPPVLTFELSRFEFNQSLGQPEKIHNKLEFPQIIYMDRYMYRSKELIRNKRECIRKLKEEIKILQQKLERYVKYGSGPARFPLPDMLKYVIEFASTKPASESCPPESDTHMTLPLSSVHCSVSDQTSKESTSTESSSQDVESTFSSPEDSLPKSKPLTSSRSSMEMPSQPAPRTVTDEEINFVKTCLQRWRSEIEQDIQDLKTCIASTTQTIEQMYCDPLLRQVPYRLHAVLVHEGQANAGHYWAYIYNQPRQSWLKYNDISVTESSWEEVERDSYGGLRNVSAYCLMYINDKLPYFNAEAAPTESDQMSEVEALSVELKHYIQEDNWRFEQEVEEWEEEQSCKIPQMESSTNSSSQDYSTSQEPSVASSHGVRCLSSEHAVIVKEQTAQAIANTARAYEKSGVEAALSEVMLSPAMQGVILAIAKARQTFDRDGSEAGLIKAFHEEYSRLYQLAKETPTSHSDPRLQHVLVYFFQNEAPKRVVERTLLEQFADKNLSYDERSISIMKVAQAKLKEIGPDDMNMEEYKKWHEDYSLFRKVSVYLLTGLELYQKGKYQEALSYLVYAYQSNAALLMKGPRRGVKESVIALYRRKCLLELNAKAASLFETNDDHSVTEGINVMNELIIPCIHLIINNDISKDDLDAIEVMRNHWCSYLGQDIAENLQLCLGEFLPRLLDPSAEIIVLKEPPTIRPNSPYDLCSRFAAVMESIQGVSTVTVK
OTUD3 inh = human OTUD3 deubiquitinase inhibition; Q5T2D3; purified OTUD3, Ub-rhodamine fluorescence, 2 h; inhibition, % at 25 µM; 47,000 tested, 0.7% active
Numbers without * were called inactive; i = inactive; x = no result given. No stated cut-off is given here; in the data, active means inhibition above about 30%; inactive means the rest.

SMILES | USP30 inh | USP17 inh | USP28 block | OTUD3 inh
CC(C)CCNC(=O)c1ccc2c(=O)nc3c(-c4ccccc4F)n[nH]n3c2c1 | 3 | 8 | 7 | 6
COc1ccccc1-c1nc(-c2cn(-c3ccc(C)cc3)nn2)no1 | 11 | 62* | 1 | 11
CC(=O)c1ccc(NC(=O)CC2C(=O)Nc3nc4ccccc4n32)cc1 (centres undefined) | -14 | 75* | 8 | 0
CC(=O)c1cccc(NS(=O)(=O)c2ccc(-c3cc(C)no3)s2)c1 | 15 | 11 | 8 | 8
O=C(COc1cccc2ccc(N3CCC(Cc4ccccc4)CC3)nc12)Nc1cccc(Cl)c1 | 2 | 39* | 5 | 2
CC(=O)Nc1onc(C)c1-c1ccc(C)c(S(=O)(=O)Nc2ccccc2F)c1 | -7 | 0 | -2 | -4
Cc1ccccc1CN1CCC2(COCc3c(C)nc(N4CCOCC4)nc32)C1 (centres undefined) | 5 | -14 | 2 | 0
CC(=O)Nc1ccc(NC(=O)C2(c3ccc(Cl)cc3)CCC2)cc1 | 16 | 45* | -1 | -11
O=C(Cc1ccc(F)cc1)Nc1ccc(N2CCOCC2)cc1 | -15 | -17 | -10 | -6
Cc1nc(N2CCCC2)ncc1C(=O)Nc1ccc(Cl)cc1 | 5 | 45* | 15 | 2
Cc1ccccc1C(CC(=O)NCc1ccc2c(c1)OCO2)n1cccc1 (centres undefined) | -26 | 4 | 4 | 6
O=C(CSc1nnc(NC(=O)c2ccc([N+](=O)[O-])cc2)s1)Nc1ccc(Br)cc1 | 33* | 19 | 13 | 11
O=C(COc1ccc(C2CCCCC2)cc1)Nc1ccc2oc(-c3cccnc3)nc2c1 | 26 | 0 | -9 | -11
CNc1cc(C)nc(C2COCCN2Cc2cn[nH]c2C)n1 (centres undefined) | 11 | 0 | 0 | 8
Cc1nc2nc(SCc3nc4ccccc4n3C)[nH]c2cc1Br | -178 | 53* | -26 | -47
Cc1cc(=O)n(CC(=O)N2CCN(c3ccccn3)CC2)c2c1c(C)nn2-c1ccccc1 | -19 | -12 | -24 | -18
Cc1noc(-c2cc(=O)n(CC(=O)Nc3ccccc3)c3ccccc23)n1 | x | 42* | x | -3
CCn1c(SCC(=O)Nc2cc(C)c(OC)cc2C)nnc1-c1ccco1 | 11 | -1 | 14 | 12
COc1cc(OC)cc(-n2c(=O)c3ccccc3n(CC(=O)NCCC3=CCCCC3)c2=O)c1 | 22 | 29 | -19 | 11
Cc1cc2[nH]c(=O)[nH]c2cc1S(=O)(=O)NCc1ccccc1 | -9 | -13 | -24 | -6
O=C(Nc1ccc2c(c1)OCCO2)c1ccc2nonc2c1 | 0 | -1 | 10 | -6
O=C(NCc1cccnc1)c1cnn2c(C(F)(F)F)cc(-c3ccc(F)cc3)nc12 | 56* | 36* | -1 | -3
O=C(CCc1ccccc1)Nc1cc(F)c2nc(N3CCCCC3)ccc2c1 | -14 | 28 | 10 | 3
O=C(c1ccccc1)N1CCN(c2[nH]ncc2-c2ccccc2)CC1 | 10 | -1 | 29 | 9
Cc1ccc(CN2C(=O)COc3ccccc3C2=O)cc1 | 27 | 19 | 39* | 15
SMILES | USP30 inh | USP17 inh | USP28 block | OTUD3 inh
COc1ccc(-n2c(=O)c3ccc(C(=O)NCCc4ccccc4)cc3n(CC(=O)Nc3ccc(C)cc3C)c2=O)cc1 | 9 | 8 | 0 | -3
O=C(COc1ccc(Cl)cc1)Nc1noc(-c2cccs2)n1 | 44* | 48* | 31* | 0
Cc1ccc(C)c(CN2C(=O)c3ccccc3S(=O)c3ccc(C(=O)NCCc4ccccc4)cc32)c1 (centres undefined) | 38* | 9 | 27 | 7
CN(C)C(=O)C1(Cc2cc(-c3ccccc3)no2)CCCN(C(=O)C2CC2)C1 (centres undefined) | 21 | 4 | 13 | 6
COc1ccc(-c2ncc3c(n2)CCN(C(=O)NC2CCCCC2)C3)cc1 | -42 | -13 | -11 | -16
CCOC(=O)CSc1nnc(-c2ccc(NC(=O)c3ccccc3)cc2)n1C | 22 | 26 | 25 | 7
O=C(Cn1c(=O)n(Cc2ccccc2)c(=O)c2ncccc21)NCc1ccccc1Cl | -28 | 86* | -1 | -6
O=C1NCCNC(=O)C2(C/C=C/COc3ccccc31)CCCN(C(=O)c1ccccn1)C2 (centres undefined) | -11 | -14 | -15 | 0
O=C(/C=C/c1ccc2c(c1)OCO2)c1ccc(-n2cncn2)cc1 | x | 45* | x | -4
O=C(COc1ncnc2ccccc12)Nc1ccc(OCc2ccccc2)cc1 | x | 48* | x | -1
Cc1cccc(OCC(=O)Nc2ccc3c(c2)Sc2ncccc2C(=O)N3C)c1 | -32 | 14 | 4 | -8
Cc1ccc(NC(=O)CCc2nnc3c(=O)n(-c4cc(C)cc(C)c4)ccn23)cc1 | 43* | 15 | 5 | 8
CCC(C)c1ccc(-c2csc(Cn3c(CN4CCN(C)CC4)nc4ccccc4c3=O)n2)cc1 (centres undefined) | -25 | 58* | -6 | 2
CN1c2ccccc2CN(S(=O)(=O)CCN)CC1Cc1ccccc1 (centres undefined) | -13 | -2 | 11 | 10
COc1ccc(-c2cc(C(F)F)n3ncc(C(=O)Nc4ccc5c(c4)OCCO5)c3n2)cc1 | 56* | 11 | 5 | 2
Cc1cccc(C(=O)N2CCc3cc(-c4nc(NC(=O)CN5CCCCCC5)sc4C)ccc32)c1 | -13 | 17 | 1 | -15
CC(C)c1ccc(CNc2nc3ccncc3n(Cc3ccccc3)c2=O)cc1 | x | 10 | x | 1
CCOC(=O)N1CCC(NC(=O)CCn2c(=S)oc3ccccc32)CC1 | 34* | 26 | 17 | 21
Cc1ccc(C(=O)NCc2ccc(N3CCOCC3)nc2)cc1F | -4 | -30 | -6 | 1
COc1ccc(N2CCN(CC(O)COCc3ccc(Cl)cc3)CC2)cc1 (centres undefined) | -52 | x | -14 | -4
CSc1nnc(-c2csc(-c3cccc(C(F)(F)F)c3)n2)n1C | 94* | 68* | 78* | 7
Cc1ccc(-n2c(=O)[nH]c3c(C(N)=O)nc(-c4cccnc4)nc32)cc1 | 34* | 34* | 19 | 31*

From PubChem
